The record followed here is PubChem BioAssay (NCI).

Structures are written as SMILES. Compounds without any hit were thinned out: in the full panel of roughly 83,000, 20% have a hit.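 Assay: single dose, 48 h. Readout: percent growth (0 = no net growth; negative = cell death). Active: <10.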 Values without a mark were called inactive. Activity calls are given as the source filed them.

The test system of the test is HL-60(TB) leukemia. Put plainly: NCI-60 one-dose screen, 48 h (100 = growth as untreated, 0 = no growth, -100 = all killed). Particulars: 10 µM unless noted.
In the case of `C=C(C)[C@@H]1CC[C@]2(CO)CC[C@]3(C)[C@H](CC[C@@H]4[C@@]5(C)CCCNC(C)(C)[C@@H]5CC[C@]43C)[C@@H]12`, the growth was -51.9% (active).

On to `CCOC(=O)c1cc(/C=C/c2ccc(Cl)cc2Cl)on1`, for which the growth is 74.2%.

Regarding `O=S1(=O)N(Cc2ccccc2)[C@@H](Cc2ccccc2)C2O[C@H]2[C@H](Cc2ccccc2)N1Cc1ccccc1` (stereo partly specified), the growth is 46%.

`CCCCC1=C(Br)C(=O)c2ncccc2C1=O`: the growth is 83.3%.

On to `O=C(c1ccc(F)cc1)C1CCN(CCn2c(=O)[nH]c3ccccc3c2=O)CC1`, for which the growth was 97.3%.

As for `CCCCOS(=O)(=O)c1ccccc1`, the growth was 111%.

As for `CN1COc2ccc3ccccc3c2C1`, the growth was 93.2%.

On to `N#Cc1ccc(O)c(C2=NCC(c3ccc(-c4ccccc4)cc3)O2)c1` (stereo unspecified), for which the growth is -17.3% (active).

As for `CCCCC(=O)OCC1OC(n2cnc3c(=S)nc[nH]c32)C(OC(=O)CCCC)C1OC(=O)CCCC` (stereo unspecified), the growth is 12.5%.

Take `Cc1cc(Cl)cc(Cc2cc(Cl)cc(C)c2O)c1O`: the growth was -27.9% (active).

For `CCN1CCN(CC(=O)N2c3cccc4cccc(c34)N(C(=O)CN3CCN(CC)CC3)C2c2cn(-c3ccccc3)nc2-c2cccc([N+](=O)[O-])c2)CC1`, the growth was -63.9% (active).

Consider `NCCCNc1nc2ccccc2c2c(=O)c3cc(F)cc(F)c3sc12`, for which the growth was 61.2%.

For `N=C(N)c1ccc(-c2ccc(-c3ccc(Cl)cc3)o2)nc1`, the growth is 110%.

Take `COc1ccc(-c2nc(C#N)c(NCC(c3ccco3)N3CCCC3)o2)cc1` (stereo unspecified): the growth is -14.1% (active).

`Fc1ccc2[nH]cc(-c3nc(-c4c[nH]c5ccncc45)cs3)c2c1`: the growth is -42.1% (active).

Regarding `COc1cc(/C=C2\CCCC3=C2N=C2SC(C)=CN2C3c2cc(OC)c(OC)c(OC)c2)cc(OC)c1OC` (stereo unspecified), the growth is -11.9% (active).

For the compound `CCCCCCCCCNCCCCCCCCC`, the growth is 28.6%.

Regarding `O=[P@@]1(c2ccccc2)O[C@H](COCc2ccccc2)[C@@H](OCc2ccccc2)[C@H](OCc2ccccc2)[C@H]1O`, the growth is 98.5%.

`CCCCCCC(=O)Nc1ncc(Cc2ccc(C)cc2)s1`: the growth was -18.2% (active).

In the case of `NCc1cn2cc(Cl)sc2n1`, the growth was 129%.

On to `O=C(O)CSCSCC(=O)O`, for which the growth was 98.5%.

`C[C@@H]1C(=O)[C@@H]2C[C@@H](O)[C@@H](O)C[C@]2(C)[C@H]2CC[C@@]3(C)C(=C12)CC[C@@H]3[C@@](C)(O)[C@H](O)CCC(C)(C)O`: the growth is 85.7%.

Turning to `COc1ccc2c(/C=C3/C(=O)NC(=S)NC3C)cc(=O)oc2c1` (stereo unspecified), the growth is 90.5%.

Take `CC1(C)N=C(N)N=C(N)N1c1cccc(/C=C/C=C/c2cccc([N+](=O)[O-])c2)c1`: the growth is 12%.

`C=C(C)[C@@H]1CC[C@]2(C(N)=O)CC[C@]3(C)[C@H](CC[C@@H]4[C@@]5(C)CC[C@H](OCCC#N)C(C)(C)[C@@H]5CC[C@]43C)[C@@H]12`: the growth was 99.9%.

For the compound `O=C(Nc1ccccc1Cl)OCCN1CCOCC1`, the growth was 108%.

As for `COc1c(O)cc2oc3cc(O[C@@H]4OC(C)[C@@H](O)[C@H](O)C4O)c(CC=C(C)C)c(O)c3c(=O)c2c1CC=C(C)C` (stereo partly specified), the growth is 90.4%.

For `O=C(/C=C/C12c3ccccc3C(c3ccccc31)C1C(=O)NC(=O)C12)c1ccco1` (stereo unspecified), the growth is 8.34% (active).

Turning to `COc1ccc2nc(-c3ccccc3)cc(C(C)=O)c2c1`, the growth was 84.8%.

With `C/C=C/CC(C)C(O)C1C(=O)NC(CC)C(=O)N(C)CC(=O)N(C)C(CC(C)C)C(=O)NC(C(C)C)C(=O)N(C)C(CC(C)C)C(=O)NC(C)C(=O)NC(C)C(=O)N(C)C(CC(C)C)C(=O)N(C)C(CC(C)C)C(=O)N(C)C(C(C)C)C(=O)N1C` (stereo unspecified), the growth was -9.23% (active).

As to `Cc1cnc(Nc2ccc(OCCN3CCCC3)cc2)nc1Nc1cccc(S(=O)(=O)NC(C)(C)C)c1`, the growth is -39.7% (active).

For the compound `c1ccc2c(Cc3csc4ccccc34)csc2c1`, the growth is 72%.

Consider `Fc1ccc(-c2nc(Nc3ccc(-c4nc5ccccc5[nH]4)cc3)nc(N3CCOCC3)n2)cc1`, for which the growth is -81.4% (active).

As to `COc1cc2c(c(OC)c1OC)-c1ccc(SC)c(=O)cc1[C@@H](NC1OC(CO)C(O)C(O)C1O)CC2` (stereo partly specified), the growth was -38.6% (active).

Take `Nc1cc(Br)c(-c2nnc(CCC(=O)c3nc4ccccc4[nH]3)o2)c(Br)c1`: the growth was 88%.

Turning to `COc1ccc2cc(C3=CC(=O)CCC3)ccc2c1`, the growth is 89.7%.
